For some of these results: Potency and affinity values are given separately.
Tests used:
Design in all cases: scale not given: direction of the effect not stated beside the values
[1] = target: Protein translocase subunit SecA (Escherichia coli (strain K12)) (UniProt P10408); assay: Assay to Identify E. coli SecA ATPase Inhibitors; assay type: functional; settings: 30 µM
[2] = target: T1, Ubiquitin-activating enzyme e1, putative (Leishmania donovani (strain BPK282A1)) (UniProt E9BSI1); assay: Leishmania donovani Ubiquitin Activating Enzyme (LdE1); assay type: functional; settings: 30 µM
T1 sequence (whole entry): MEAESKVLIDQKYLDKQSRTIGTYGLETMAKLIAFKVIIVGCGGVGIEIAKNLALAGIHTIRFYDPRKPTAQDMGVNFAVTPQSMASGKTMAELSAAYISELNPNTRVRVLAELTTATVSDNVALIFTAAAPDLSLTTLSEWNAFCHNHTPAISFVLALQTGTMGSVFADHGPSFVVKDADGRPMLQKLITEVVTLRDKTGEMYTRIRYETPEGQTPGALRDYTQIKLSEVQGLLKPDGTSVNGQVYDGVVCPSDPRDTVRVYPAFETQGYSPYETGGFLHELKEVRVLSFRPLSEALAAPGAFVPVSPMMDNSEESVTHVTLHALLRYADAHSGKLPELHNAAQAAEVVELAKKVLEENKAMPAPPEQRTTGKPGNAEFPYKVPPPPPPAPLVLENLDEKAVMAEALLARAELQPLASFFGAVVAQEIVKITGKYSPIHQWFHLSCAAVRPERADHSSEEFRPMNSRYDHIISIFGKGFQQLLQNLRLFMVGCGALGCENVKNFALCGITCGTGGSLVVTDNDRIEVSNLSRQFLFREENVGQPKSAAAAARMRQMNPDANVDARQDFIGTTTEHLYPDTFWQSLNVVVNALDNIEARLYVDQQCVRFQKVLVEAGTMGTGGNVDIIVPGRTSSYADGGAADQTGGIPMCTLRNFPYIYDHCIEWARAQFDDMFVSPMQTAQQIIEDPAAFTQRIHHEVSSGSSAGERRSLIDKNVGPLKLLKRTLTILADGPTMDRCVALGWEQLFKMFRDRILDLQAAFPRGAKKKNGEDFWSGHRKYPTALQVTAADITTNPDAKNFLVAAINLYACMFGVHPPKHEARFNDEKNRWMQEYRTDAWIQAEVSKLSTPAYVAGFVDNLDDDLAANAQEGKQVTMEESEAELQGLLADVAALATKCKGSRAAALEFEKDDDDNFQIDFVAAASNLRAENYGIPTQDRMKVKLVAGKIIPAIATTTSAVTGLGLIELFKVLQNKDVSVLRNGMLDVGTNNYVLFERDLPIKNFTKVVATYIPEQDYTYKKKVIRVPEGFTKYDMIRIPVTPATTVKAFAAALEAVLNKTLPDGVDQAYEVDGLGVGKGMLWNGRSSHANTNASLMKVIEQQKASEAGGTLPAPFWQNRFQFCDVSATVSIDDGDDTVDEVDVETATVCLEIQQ

[3] = target: AMP-activated protein kinase, AMPK (Homo sapiens) (UniProt P54646+O43741+P54619+Q9UGJ0+Q9Y478+Q13131+Q9UGI9); assay: AMP-dependent Kinase enzyme assay. An in vitro enzyme assay that detects ADP turnover that is directly proportional to AMPK activity. This uses naive AMPK that is activated during the assay with MK-8722; assay type: functional; settings: 30 µM
[4] = target: Sialic acid-binding Ig-like lectin 9 (Homo sapiens) (UniProt Q9Y336); assay: Hs-Siglec9 ALPHAscreen SOP 20170721; settings: 10 µM
Chain of Sialic acid-binding Ig-like lectin 9 (Homo sapiens) (Q9Y336 whole entry): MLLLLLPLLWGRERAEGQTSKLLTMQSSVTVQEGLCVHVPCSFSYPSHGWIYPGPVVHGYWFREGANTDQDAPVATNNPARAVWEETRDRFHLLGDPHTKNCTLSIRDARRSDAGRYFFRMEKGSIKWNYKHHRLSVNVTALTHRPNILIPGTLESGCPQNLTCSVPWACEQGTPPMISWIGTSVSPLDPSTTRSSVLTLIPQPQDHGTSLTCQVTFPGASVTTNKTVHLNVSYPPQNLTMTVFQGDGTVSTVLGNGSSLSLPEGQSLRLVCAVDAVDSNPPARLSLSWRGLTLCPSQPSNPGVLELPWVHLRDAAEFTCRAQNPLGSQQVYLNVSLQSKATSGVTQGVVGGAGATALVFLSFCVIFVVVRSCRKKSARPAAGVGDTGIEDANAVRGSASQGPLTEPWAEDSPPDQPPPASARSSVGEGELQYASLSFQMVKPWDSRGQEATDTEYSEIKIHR

Trypanosoma cruzi = assay: Trypanosoma cruzi phosphomannomutase and mannose-1-phosphate guanylyltransferase assay; assay type: functional; settings: 10 µM
[5] = target: T2, Arginase-2, mitochondrial (Homo sapiens) (UniProt P78540); assay: in vitro enzyme assay to detect the production of urea directly proportional to the activity of Arginase II; assay type: functional; settings: 33.3 µM; also: in the data most compounds retested in dose-response had high values
T2 sequence (whole entry): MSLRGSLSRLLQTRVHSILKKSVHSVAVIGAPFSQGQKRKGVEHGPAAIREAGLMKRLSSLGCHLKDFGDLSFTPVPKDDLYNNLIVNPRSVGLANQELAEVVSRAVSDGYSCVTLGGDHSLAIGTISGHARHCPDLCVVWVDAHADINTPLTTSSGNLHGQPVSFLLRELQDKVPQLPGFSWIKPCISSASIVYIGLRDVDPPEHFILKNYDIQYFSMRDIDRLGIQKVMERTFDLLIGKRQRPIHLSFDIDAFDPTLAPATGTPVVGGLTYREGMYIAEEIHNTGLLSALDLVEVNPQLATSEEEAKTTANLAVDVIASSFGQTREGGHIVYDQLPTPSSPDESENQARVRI

[6] = target: T3, Proteasome subunit beta (Trypanosoma cruzi) (UniProt O96673); assay: Trypanosoma cruzi proteasome chymotrypsin-like activity (TcProtChymo) assay.; also: in the data most compounds retested in dose-response had high values; assay type: functional; settings: 9.37 µM
T3 sequence (whole entry): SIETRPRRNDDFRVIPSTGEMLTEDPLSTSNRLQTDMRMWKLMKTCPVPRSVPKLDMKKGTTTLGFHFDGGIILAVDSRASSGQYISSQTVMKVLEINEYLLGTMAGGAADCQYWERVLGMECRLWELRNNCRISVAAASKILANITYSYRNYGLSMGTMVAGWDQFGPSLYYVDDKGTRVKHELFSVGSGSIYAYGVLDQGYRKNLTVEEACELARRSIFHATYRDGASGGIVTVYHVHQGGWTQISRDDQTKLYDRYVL

Homo sapiens = species: Homo sapiens; assay: To identify inhibition of the IFN signalling (Jak-Stat) pathway via expression of an eGFP reporter gene under the control of an IFN-stimulated response element (ISRE) containing MxA promoter.; assay type: functional; settings: 30 µM
[7] = target: T4, Tyrosyl-tRNA synthetase, putative (Trypanosoma cruzi (strain CL Brener)) (UniProt Q4DSP6); assay: Trypanosoma cruzi tyrosyl tRNA synthetase (TcYRS) _High Tyrosine SOP; assay type: functional; settings: 30 µM; also: in the data most compounds retested in dose-response had high values
T4 sequence (whole entry): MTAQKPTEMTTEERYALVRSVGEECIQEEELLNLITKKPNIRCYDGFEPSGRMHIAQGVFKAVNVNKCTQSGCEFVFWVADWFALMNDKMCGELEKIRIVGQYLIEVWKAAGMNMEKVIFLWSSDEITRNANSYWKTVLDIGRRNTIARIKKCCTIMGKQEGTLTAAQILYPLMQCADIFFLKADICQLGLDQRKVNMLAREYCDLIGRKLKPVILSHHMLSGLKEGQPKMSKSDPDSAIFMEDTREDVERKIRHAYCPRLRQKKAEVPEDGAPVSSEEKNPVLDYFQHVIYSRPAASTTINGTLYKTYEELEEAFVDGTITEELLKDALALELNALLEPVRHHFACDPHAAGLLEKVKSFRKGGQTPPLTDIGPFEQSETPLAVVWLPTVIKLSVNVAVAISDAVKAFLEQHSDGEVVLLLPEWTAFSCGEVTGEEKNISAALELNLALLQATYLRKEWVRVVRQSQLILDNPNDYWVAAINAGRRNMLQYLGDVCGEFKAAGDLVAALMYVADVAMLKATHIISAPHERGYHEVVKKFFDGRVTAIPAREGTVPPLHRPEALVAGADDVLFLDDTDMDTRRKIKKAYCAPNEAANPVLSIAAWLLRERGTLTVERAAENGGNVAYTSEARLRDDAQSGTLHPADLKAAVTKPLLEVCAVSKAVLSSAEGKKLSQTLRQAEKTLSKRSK

[8] = target: T4, Tyrosyl-tRNA synthetase, putative (Trypanosoma cruzi (strain CL Brener)); assay: Trypanosoma cruzi tyrosyl tRNA synthetase (TcYRS) SOP; assay type: functional; settings: 30 µM
[9] = target: Chromo domain-containing protein 1 (Saccharomyces cerevisiae (strain ATCC 204508 / S288c) (Baker's yeast)) (UniProt P32657); assay: ScCHD-1 Enzyme Inhibition Assay; assay type: functional; settings: 30 µM; also: in the data most compounds retested in dose-response had high values
Chain of Chromo domain-containing protein 1 (Saccharomyces cerevisiae (strain ATCC 204508 / S288c) (Baker's yeast)) (P32657 whole entry, the tested form may be a part): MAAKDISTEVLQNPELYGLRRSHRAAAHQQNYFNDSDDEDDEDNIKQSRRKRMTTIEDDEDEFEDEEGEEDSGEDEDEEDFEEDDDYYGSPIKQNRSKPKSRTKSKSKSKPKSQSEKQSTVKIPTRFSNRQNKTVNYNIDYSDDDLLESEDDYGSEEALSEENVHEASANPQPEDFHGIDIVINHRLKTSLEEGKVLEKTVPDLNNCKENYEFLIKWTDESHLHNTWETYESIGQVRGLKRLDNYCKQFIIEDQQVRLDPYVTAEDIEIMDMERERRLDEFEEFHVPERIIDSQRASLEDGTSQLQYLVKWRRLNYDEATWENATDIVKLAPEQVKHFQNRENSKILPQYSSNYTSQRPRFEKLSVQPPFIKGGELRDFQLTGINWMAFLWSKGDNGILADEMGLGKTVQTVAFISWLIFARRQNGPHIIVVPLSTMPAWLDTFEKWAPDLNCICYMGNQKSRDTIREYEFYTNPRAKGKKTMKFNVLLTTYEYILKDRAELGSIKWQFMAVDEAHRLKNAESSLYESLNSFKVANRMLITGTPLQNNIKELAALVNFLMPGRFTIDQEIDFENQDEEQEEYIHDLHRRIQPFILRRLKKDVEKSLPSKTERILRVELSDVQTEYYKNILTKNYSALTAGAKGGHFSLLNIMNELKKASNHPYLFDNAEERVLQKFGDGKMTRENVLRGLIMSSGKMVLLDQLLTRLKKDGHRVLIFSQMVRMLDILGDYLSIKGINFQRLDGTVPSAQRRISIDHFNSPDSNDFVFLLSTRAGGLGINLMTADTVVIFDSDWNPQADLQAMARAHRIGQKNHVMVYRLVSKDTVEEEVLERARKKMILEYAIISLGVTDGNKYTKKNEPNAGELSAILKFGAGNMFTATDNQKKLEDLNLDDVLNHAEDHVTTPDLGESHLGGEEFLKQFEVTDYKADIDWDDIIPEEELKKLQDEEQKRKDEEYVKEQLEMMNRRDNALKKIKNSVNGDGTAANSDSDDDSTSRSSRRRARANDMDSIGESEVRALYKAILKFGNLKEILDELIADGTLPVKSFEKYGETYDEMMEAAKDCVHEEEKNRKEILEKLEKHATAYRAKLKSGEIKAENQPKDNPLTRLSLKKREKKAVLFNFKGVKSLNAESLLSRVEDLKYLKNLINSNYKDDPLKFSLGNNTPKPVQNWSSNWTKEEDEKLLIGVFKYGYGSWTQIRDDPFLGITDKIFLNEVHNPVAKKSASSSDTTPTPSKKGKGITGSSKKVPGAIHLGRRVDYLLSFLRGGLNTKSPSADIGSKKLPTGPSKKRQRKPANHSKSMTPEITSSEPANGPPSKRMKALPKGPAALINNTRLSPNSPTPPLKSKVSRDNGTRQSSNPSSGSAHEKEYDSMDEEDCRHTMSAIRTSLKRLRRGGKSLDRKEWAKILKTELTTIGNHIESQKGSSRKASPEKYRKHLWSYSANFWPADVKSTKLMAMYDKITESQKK

Chain of Protein translocase subunit SecA (Escherichia coli (strain K12)) (P10408 whole entry): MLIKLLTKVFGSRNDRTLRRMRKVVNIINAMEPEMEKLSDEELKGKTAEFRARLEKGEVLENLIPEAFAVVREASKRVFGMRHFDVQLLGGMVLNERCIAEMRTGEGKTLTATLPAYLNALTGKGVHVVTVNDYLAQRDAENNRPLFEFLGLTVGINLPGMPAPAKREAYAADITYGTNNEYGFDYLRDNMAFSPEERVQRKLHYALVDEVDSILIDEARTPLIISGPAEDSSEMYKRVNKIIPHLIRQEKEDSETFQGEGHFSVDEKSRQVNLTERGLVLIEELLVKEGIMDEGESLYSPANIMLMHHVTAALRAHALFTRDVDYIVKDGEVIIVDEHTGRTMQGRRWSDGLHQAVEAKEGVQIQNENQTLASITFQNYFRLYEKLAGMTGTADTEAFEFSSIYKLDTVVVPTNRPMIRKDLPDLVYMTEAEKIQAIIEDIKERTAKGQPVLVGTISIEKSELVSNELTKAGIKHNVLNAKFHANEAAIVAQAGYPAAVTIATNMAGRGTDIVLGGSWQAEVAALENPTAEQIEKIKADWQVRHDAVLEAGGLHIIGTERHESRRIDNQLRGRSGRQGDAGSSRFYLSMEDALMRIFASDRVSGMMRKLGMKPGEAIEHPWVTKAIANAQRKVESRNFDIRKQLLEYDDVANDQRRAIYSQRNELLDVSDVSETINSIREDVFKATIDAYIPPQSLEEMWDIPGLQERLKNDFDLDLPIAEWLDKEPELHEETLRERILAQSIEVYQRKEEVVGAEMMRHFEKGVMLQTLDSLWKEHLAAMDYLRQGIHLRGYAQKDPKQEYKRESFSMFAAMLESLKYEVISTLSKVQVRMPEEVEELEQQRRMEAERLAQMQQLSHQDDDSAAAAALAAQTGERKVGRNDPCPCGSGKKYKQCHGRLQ

Row | SMILES | Percent Effect [1] [%] | Percent Effect [2] [%] | Percent Effect [3] [%] | Percent Effect [4] [%] | Percent Effect (Trypanosoma cruzi) [%] | Percent Effect [5] [%] | Percent Effect [6] [%] | Percent Effect (Homo sapiens) [%] | Percent Effect [7] [%] | Percent Effect [8] [%] | Percent Effect [9] [%]
1 | O=C(COc1ccc(C(F)(F)F)cc1)NS(=O)(=O)c1cccnc1 | -0.269 | 0 | 4.15 | -3.63 | -1.5 | 0.383 | 3.84 | -6.19 | -1.47 | -4.88 | 4.47
2 | Cc1ccc(CNC(=O)Nc2cc(C(F)(F)F)c[nH]c2=O)cn1 | -3.22 | 6.94 | 7.59 | -6.47 | 0.0972 | 4.42 | 11.6 | -18.5 | 6.32 | 12.8 | -5.05
3 | O=C(NCc1cnc2n1CCN(CC1CC1)CC2)C1CCC1 | -2.75 | 13.5 | -7.3 | 21.4 | 4.79 | 18.1 | 7.47 | -8.45 | 6.45 | 16.1 | -4.7
4 | Cc1cccc(CN2CCc3ncnc(N4CCOCC4)c3CC2)n1 | -4.12 | -5.48 | 1.75 | -1.38 | -1.39 | 3.59 | 4.2 | 20.4 | -1.04 | 1.24 | -0.552
5 | CS(=O)(=O)N1CCOCC2(CN(Cc3ccsc3)CCO2)C1 (stereo not given) | -4.51 | 5.48 | -1.43 | 5.15 | 7.14 | -4.39 | 8.82 | 10.5 | 5.21 | 6.17 | -0.73
6 | CCCc1cc(C(=O)N(C)Cc2cccc3ncccc23)n(C)n1 | -4.03 | 15.6 | 2.46 | 20.3 | 3.25 | -19.3 | 14.6 | 36.1 | 7.53 | 18.5 | -8.05
7 | CCn1cnnc1C1CCN(C(=O)c2cccc3c2ccn3C)CC1 | -5.72 | 18.2 | -2.51 | 0.647 | 3.37 | -4.63 | 7.43 | -1.75 | 7.77 | 24.4 | -13.2
8 | Cc1nc(N2CCCC2)nc2c1CCN(C(=O)C1CCCC1)CC2 | -2.37 | 4 | 0.866 | 2.33 | -3.54 | -4.4 | 15.2 | -11.3 | 9.52 | 10.3 | -6.44
9 | CN(C)C(=O)N1C[C@H]2CN(Cc3cccc(F)c3)C(=O)[C@H]2C1 | -4.01 | 10.8 | 7.46 | -7.24 | -4.2 | 0.955 | 20.9 | 4.49 | 0 | -7.69 | -1.2
10 | CCN1CCC(c2nc3ccc(NC(C)C)cn3n2)CC1 | -3.94 | -2.7 | -138 | -3.17 | 7.62 | -1.25 | 4.48 | -12.5 | 5.94 | 11 | 0.337
11 | CCn1nc2c(cc1=O)CN(Cc1nc(N)c3ccccc3n1)CC2 | -5.07 | 5.48 | -62.9 | 1.04 | 3.92 | 3.64 | 14.6 | -3.85 | 2.15 | 12.5 | -7.75
12 | COc1ccc(OC)c(NC(=O)NCC(O)c2ccc(F)c(F)c2)c1 (stereo not given) | -0.0799 | 8.86 | 8.98 | -1.21 | -5.44 | 3.23 | 15.6 | 9.13 | -1.04 | 5.06 | -21.5
13 | Cn1cnc2c1CCN(CCCOc1ccc(C#N)cc1)C2 | -7.51 | 2.53 | -0.357 | -0.18 | -2.93 | -1.14 | 5.98 | 20.4 | -0.493 | -1.27 | -3.4
14 | Cc1nc(O)cc(C2CCN(Cc3cccc(F)c3F)C2)n1 (stereo not given) | -5.61 | 20.3 | -0.666 | -0.896 | 1.19 | -3.94 | 9.83 | 2.45 | 2.15 | 16.9 | -14.2
15 | COc1cccc(CNC(=O)CC2CSc3ncc(C)c(=O)n32)c1 (stereo not given) | -1.02 | 15.6 | 31.4 | -9.59 | -5.03 | 3.23 | 13.9 | 16.4 | 5.29 | 3.85 | -9.11
16 | COc1ccc(OC)c(C2C3=C(COC3=O)Nc3[nH]nc(C)c32)c1 (stereo not given) | -1.85 | 17.3 | 0.267 | -8.04 | 5.11 | 17.1 | 3.33 | 7.65 | 4.23 | 10.3 | -11.1
17 | O=C(CC1CCCCC1)N1CCN(C(=O)NCc2ccccn2)CC1 | -3.1 | 10.4 | 1.16 | -0.668 | 1.86 | 1.05 | 6.39 | -4.56 | 4.76 | -16.5 | -15
18 | CC(C)CN1C(=O)c2ccc(C(=O)NCCc3c[nH]cn3)cc2C1=O | -1.59 | -1.33 | 14.6 | 3.62 | -7.07 | -9.68 | 8.87 | -4.06 | 5.29 | 5.13 | -5.85
19 | O=C(c1ccc[nH]1)N1C[C@H]2CN(Cc3cccc(F)c3)C(=O)[C@H]2C1 | -2.55 | 13.5 | 9.65 | -6.44 | -2.05 | 6.05 | 20.3 | 13 | 0 | 7.69 | -2.96
20 | O=C(Cc1ccc(F)cc1)N1CCn2cc(Cn3cccn3)nc2C1 | -3.25 | 10.8 | 5.39 | -3.22 | -1.66 | 6.69 | 8.12 | -1.16 | 5.41 | 20.5 | 0.365
